Measurements as given in PubChem BioAssay (NCI).
This is part of a sample that, as a whole, favours compounds with a hit. Of some 83,000 tested, about 20% had one in any assay.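 Plates (96-well) were seeded with cells, treated with compound at one concentration, and incubated for 48 hours before percent growth was determined.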 Values without a mark were called inactive. Calls of active or inactive are those of the source. Rule for the calls: active = growth percent below 10; inactive = the rest.

What was measured:
Experiment in all cases: NCI-60 one-dose screen, 48 h (100 = growth as untreated, 0 = no growth, -100 = all killed)
Details in all cases: 10 µM unless noted
RPMI-8226 leukemia = test system: RPMI-8226 leukemia
OVCAR-8 ovarian = test system: OVCAR-8 ovarian
OVCAR-5 ovarian = test system: OVCAR-5 ovarian
OVCAR-4 ovarian = test system: OVCAR-4 ovarian
SK-OV-3 ovarian = test system: SK-OV-3 ovarian
IGROV1 ovarian = test system: IGROV1 ovarian
OVCAR-3 ovarian = test system: OVCAR-3 ovarian
HS 578T breast = test system: HS 578T breast
NCI/ADR-RES ovarian = test system: NCI/ADR-RES ovarian
T-47D breast = test system: T-47D breast

Structure (SMILES) | growth (RPMI-8226 leukemia) | growth (OVCAR-8 ovarian) | growth (OVCAR-5 ovarian) | growth (OVCAR-4 ovarian) | growth (SK-OV-3 ovarian) | growth (IGROV1 ovarian) | growth (OVCAR-3 ovarian) | growth (HS 578T breast) | growth (NCI/ADR-RES ovarian) | growth (T-47D breast)
N#Cc1c(N2CCOCC2)nc2sc3cc(Cl)ccc3n2c1=N | 94.4% | 95.7% | 95.2% | 102% | 67.3% | 67.2% | 104% | 66.8% | 99% | 33.1%
CCOC(=O)C1=C(C)N2C(=NC3=C(CCC/C3=C\c3ccc(Cl)cc3)C2c2ccc(Cl)cc2)S1 (stereo not given) | -19.1% (active) | 23% | 78.1% | 48.3% | 47% | 12.8% | -29.2% (active) | 51.7% | 39.4% | 25.3%
COc1cc(NC(=O)c2cc3ccccc3cc2O)c(OC)cc1Cl | -48.7% (active) | 7.08% (active) | 2.16% (active) | 38.4% | -14.9% (active) | -31% (active) | 10.7% | 51.7% | -20.6% (active) | 4.25% (active)
CCOC(=O)C(C(C)=O)c1nc2sc3cc(Cl)ccc3n2c(=N)c1C#N (stereo not given) | 97.9% | 80.9% | 114% | 77.9% | 84.6% | 84.3% | 107% | 28.8% | 87.2% | 77.9%
CCN1C2=C(SC(=S)C1=C1SC(C(=O)OC)=C(C(=O)OC)S1)SC(=Nc1ccc(OC)cc1)C2=O | -13.4% (active) | -21.7% (active) | -24.6% (active) | 5.88% (active) | 61% | -58.3% (active) | -61% (active) | 26.2% | -12.2% (active) | 12.7%
CCCC[N+](CCCC)=c1ccc2nc3c(C)cc(N(CC)CC)cc3sc-2c1 | -48.2% (active) | 5.84% (active) | 4.55% (active) | 22.9% | -8.75% (active) | 43.2% | -23.3% (active) | 6.6% (active) | -11.9% (active) | -23.3% (active)
COc1ccc2nc(NC(=O)c3cc(-c4ccc(F)cc4)n4nc(-c5ccccc5)cc4n3)sc2c1 | 83.5% | 53.5% | 85.6% | 59.1% | 67.6% | 101% | 67.9% | 79.9% | 70.9% | 89.5%
COc1ccc(-c2nnc(COc3ccc(NC(=O)Nc4cc(C(F)(F)F)cc(C(F)(F)F)c4)cc3F)o2)cc1 | -25.8% (active) | 11.4% | 29% | 19.2% | 18.4% | 44.4% | 2.67% (active) | 16.8% | 10.6% | 20.4%
CC(=O)c1ccc2c3c(n(C)c2c1)CCCC3 | 90.2% | 106% | 91.7% | 106% | 110% | 104% | 111% | 141% | 96.9% | 109%
O=C(Cn1ccnc1)NC(c1ccccc1)c1ccccc1 | 108% | 102% | 83.5% | 105% | 114% | 106% | 116% | 102% | 102% | 101%
CCC1(c2ccccc2)Oc2ccccc2-n2c(C#N)c3ccccc3c2C1=O (stereo not given) | 92.6% | 98.4% | 108% | 99.8% | 91.4% | 93.9% | 103% | 105% | 95.6% | 91.7%
O=C(Nc1cccc(-n2cc(-c3ccncc3)c(-c3ccc(O)c(Cl)c3)n2)c1)Nc1ccc(Cl)c(C(F)(F)F)c1 | -27.4% (active) | -44.7% (active) | 39.4% | -5.46% (active) | 4.82% (active) | -20.9% (active) | -21.1% (active) | -0.107% (active) | 11.3% | -10% (active)
COc1ccc2nc3cc(Cl)ccc3c(N3CCN(c4ccnc(Nc5ccc(F)cc5)n4)CC3)c2c1 | 63.4% | 75.8% | 95% | 64.8% | 111% | 87.5% | 82.4% | 94.2% | 71.3% | 54.5%
N=c1ccn2c(n1)O[C@@H]1[C@@H](O)[C@H](CO)O[C@@H]12 | 94.4% | 25.7% | 81% | 76.7% | 61.7% | 71.4% | 87.5% | 99% | 41.6% | 92.7%
c1ccc(-c2nnc(Nc3nnc(-c4ccccc4)s3)s2)cc1 | 87.8% | 103% | 100% | 101% | 96.8% | 86.7% | 105% | 100% | 118% | 93.8%
Oc1[nH]c2ccccc2c1/C=c1/ccc2c(c1)N=C(c1cc(F)cc(F)c1)N=2 | 27.5% | 76.9% | 85% | 57.8% | 85% | 63.3% | 55.9% | 69.4% | 61.4% | 40.3%
COC(=O)[C@]12CC[C@@H](C)[C@H](C)[C@@H]1C1=CC[C@@H]3[C@@]4(C)C=C(O)C(=O)[C@@]5(C)COC(=C54)C[C@@]3(C)[C@]1(C)CC2 | -56.5% (active) | -20.5% (active) | -26.9% (active) | -39.1% (active) | -20.8% (active) | -23.5% (active) | -92% (active) | -18.8% (active) | -42.8% (active) | -25.8% (active)
N#CCCCCCn1c2ccccc2c2c3c(c4c5ccccc5[nH]c4c21)C(=O)N(O)C3=O | -18.3% (active) | 7.06% (active) | -18.3% (active) | 19.5% | 41.3% | -1.36% (active) | -13.4% (active) | 19.8% | 67.9% | 14.2%
NCCCc1nnc(CCC(=O)c2nc3ccccc3[nH]2)o1 | 101% | 110% | 104% | 104% | 106% | 104% | 119% | 112% | 97.9% | 97.7%
C/C(=C\CCc1ccsc1)CC/C=C(\C)CCCN1CCN(CCO)CC1 | -18.9% (active) | 59.3% | 71.8% | 41.9% | 77.4% | 52.8% | 64.6% | 49.5% | 56.3% | 36.2%
Cc1ccc(NC(=O)Nc2ccc(-c3cccnc3)cc2N2CCC(CO)CC2)cc1 | 19.4% | 44.2% | 43.6% | 45% | 28.4% | 63.1% | 4.71% (active) | 10.6% | 40% | 42.7%
O=[N+]([O-])c1ccc(N/N=C/c2c(O)ccc3ccccc23)nc1 | 31% | 34.9% | 77.5% | 21.2% | 50.9% | 18.5% | 20.3% | 117% | 27.3% | 47.4%
O=[N+]([O-])c1ccc2c(c1)S(=O)c1cc([N+](=O)[O-])ccc1N2 | 103% | 101% | 95.3% | 100% | 103% | 117% | 113% | 99.7% | 102% | 96.6%
O=C1NCN(c2ccccc2)C12CCN(CCCC(c1ccc(F)cc1)c1ccc(F)cc1)CC2 | 102% | 66.1% | 83.2% | 48.5% | 73.4% | 47.7% | 66.8% | 69.3% | 69.9% | 94.2%
CCCc1nn(C)c2c(=O)[nH]c(-c3cc(S(=O)(=O)N4CCN(C)CC4)ccc3OCC)nc12 | 101% | 109% | 95.6% | 111% | 100% | 112% | 111% | 104% | 90.2% | 98.4%
CC(=O)c1nc2ccccc2n1CCn1cc(CC(N)C(=O)O)c2ccccc21 (stereo not given) | 90% | 99% | 96.9% | 98.8% | 108% | 99.1% | 108% | 109% | 97.5% | 106%
COc1cc([C@@H]2c3cc4c(cc3C(O[C@@H]3O[C@@H]5CO[C@@H](c6cccs6)OC5[C@H](O)[C@H]3O)C3COC(=O)[C@@H]32)OCO4)cc(OC)c1O (stereo not given in full) | -20.8% (active) | -43% (active) | -9.71% (active) | 13.8% | -13.6% (active) | -5.65% (active) | -54% (active) | -3.69% (active) | 60.3% | -0.0776% (active)
